Measurements published in PubChem BioAssay (Tox21).
Records with an inconclusive call do not appear. Calls of active or inactive are those of the source. Unless noted, the call rests on the fitted dose curve.

How the values were obtained:
[1] = Nuclear factor erythroid 2-related factor 2/antioxidant responsive element (Nrf2/ARE) small molecule agonists: qHTS cell viability counter screen in human keratinocytes (AID 1919968; active means well fitted curve in the direction sought with a large enough effect in the repeat runs; an effect the other way counts as inactive or inconclusive; further: nearly all actives have a fitted effect of over 55% in size; further: potency means the concentration at half of the fitted maximal effect); details: KeratinoSens HaCaT ARE cells viability, CellTiter-Fluor, 24 h; series mostly up to 92.4 µM
Summary of the method: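 Measured as CellTiter-Fluor fluorescence, this readout tracks cytotoxicity in the same wells as the ARE-luciferase screen. HaCaT reporter cells (1,500/well) received compounds after a 5 h pre-incubation and were exposed for 23 h.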

[2] = Nuclear factor erythroid 2-related factor 2/antioxidant responsive element (Nrf2/ARE) small molecule agonists: luciferase reporter gene qHTS assay in human keratinocytes (AID 1919969); details: KeratinoSens HaCaT ARE-luciferase, luminescence, 24 h; series mostly up to 92.4 µM; further: nearly all actives have a fitted effect of over 35% in size
[3] = target: Gonadotropin-releasing hormone receptor (Homo sapiens) (UniProt P30968); assay: Human gonadotropin-releasing hormone receptor (GnRHR) small molecule agonists, calcium flux assay in GnRHR-HEK293 cells (AID 1920063); details: calcium flux fluorescence, agonist mode; series mostly up to 57.6 µM; further: nearly all actives have a fitted effect of over 35% in size
Sequence of Gonadotropin-releasing hormone receptor (Homo sapiens) (P30968 whole entry, looked up): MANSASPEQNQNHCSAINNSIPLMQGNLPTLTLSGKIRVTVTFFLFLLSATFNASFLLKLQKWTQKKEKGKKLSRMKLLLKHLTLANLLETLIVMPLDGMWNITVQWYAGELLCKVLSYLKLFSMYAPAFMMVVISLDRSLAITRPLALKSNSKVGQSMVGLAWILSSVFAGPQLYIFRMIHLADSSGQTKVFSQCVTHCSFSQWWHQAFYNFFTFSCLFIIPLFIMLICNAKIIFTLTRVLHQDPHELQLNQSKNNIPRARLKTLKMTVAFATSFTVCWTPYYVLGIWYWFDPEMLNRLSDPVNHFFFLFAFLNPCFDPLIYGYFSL
Summary of the method: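 Fluorescence kinetics (480 nm excitation, 540 nm emission; 3 min, 1 s steps) report calcium mobilisation in human GnRHR-HEK293 cells in agonist mode. Dye incubation: 1 h, 37 C.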

[4] = target: KiSS-1 receptor (Homo sapiens) (UniProt Q969F8); assay: Human kisspeptin (KISS1R) small molecule agonists, calcium flux assay in KISS1R-HEK293 cells (AID 1920064; active means well fitted curve in the direction sought with a large enough effect in the repeat runs; an effect the other way counts as inactive or inconclusive); details: KISS1R-HEK293, calcium flux fluorescence, agonist; series mostly up to 76.8 µM
Sequence of KiSS-1 receptor (Homo sapiens) (Q969F8 whole entry, looked up): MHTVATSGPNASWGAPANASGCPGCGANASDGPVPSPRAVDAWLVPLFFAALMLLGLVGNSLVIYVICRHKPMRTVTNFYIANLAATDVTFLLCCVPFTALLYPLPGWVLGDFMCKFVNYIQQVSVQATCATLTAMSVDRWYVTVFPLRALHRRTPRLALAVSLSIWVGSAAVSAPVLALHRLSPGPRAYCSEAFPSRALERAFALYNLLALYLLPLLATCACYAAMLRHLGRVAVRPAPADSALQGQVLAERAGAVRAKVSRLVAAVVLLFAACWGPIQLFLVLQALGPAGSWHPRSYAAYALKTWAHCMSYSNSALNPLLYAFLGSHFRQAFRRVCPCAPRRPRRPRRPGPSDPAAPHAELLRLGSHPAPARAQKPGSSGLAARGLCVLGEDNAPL
Summary of the method: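 Measures KISS1R agonism through calcium-sensitive dye fluorescence in stably transfected HEK293 cells, read for 3 min after pin-tool compound delivery; 15-point titrations in triplicate.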

[5] = G protein-coupled receptor (GPCR) small molecule agonists, calcium flux assay: HEK293 wild type cell line counter screen (AID 1920065); details: HEK293 WT calcium flux, fluorescence, agonist mode; series mostly up to 57.6 µM
Summary of the method: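 Readout: fluorescence at 480 nm excitation/540 nm emission, sampled at 1 s intervals for 3 min. Cells had been cultured 18 h, then dye-loaded 1 h at 37 C before compound or ATP addition.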

[6] = p53 small molecule agonists, cell-based qHTS assay with human liver microsomes (AID 1963577); details: HCT-116 p53RE-bla with human liver microsomes, ratio, 16 h; series mostly up to 66 µM
Summary of the method: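 p53RE-bla reporter cells were pre-incubated 5 h at 37 C, then treated with compounds plus human liver microsomes (0.5 mg/mL final) and NADPH (0.5 mg/mL final) for 16 h at 37 C. Beta-lactamase activity was read by LiveBLAzer fluorescence after 2 h at room temperature.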

[7] = p53 small molecule agonists, cell-based qHTS assay with rat liver microsomes (AID 1963578); details: HCT-116 p53RE-bla, beta-lactamase ratio, 16 h; series mostly up to 66 µM
Summary of the method: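 p53RE-bla cells were exposed to compounds together with rat liver microsomes (0.5 mg/mL final) and NADPH (0.5 mg/mL final) for 16 h at 37 C, then read by LiveBLAzer beta-lactamase fluorescence after 2 h at room temperature.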

[8] = p53 small molecule agonists, cell-based qHTS assay with rat liver microsomes: qHTS cell viability counter screen (AID 1963580); details: p53RE-bla HCT-116 + rat microsomes, ATP viability, 16 h; series mostly up to 66 µM; further: nearly all actives have a fitted effect of over 45% in size
Summary of the method: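 In HCT-116 cells carrying a p53 response element-bla reporter, compounds were metabolically activated in situ by rat liver microsomes with NADPH over 16 h. Cell ATP content then served as the cytotoxicity measure.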

[9] = p53 small molecule agonists, cell-based qHTS assay: qHTS cell viability counter screen (AID 1963581); details: p53RE-bla HCT-116 viability, ATP luminescence, 16 h; series mostly up to 66 µM; further: nearly all actives have a fitted effect of over 45% in size
Summary of the method: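 In the same plates used for the p53 bla reporter, HCT-116 cells given compounds for 16 h at 37 C received CellTiter-Glo; luminescence was recorded 30 min later at room temperature.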

[10] = p53 small molecule agonists, cell-based qHTS assay (AID 1963582; active means well fitted activation curve with a large enough effect in the signal ratio in the repeat runs, not every such curve was filed as active; the % refers to the signal ratio); details: HCT-116 p53RE-bla reporter, beta-lactamase FRET ratio, 16 h; series mostly up to 66 µM
Summary of the method: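 Compounds are pin-transferred in DMSO onto p53RE-bla cells and incubated 16 h at 37 C. The B/G FRET beta-lactamase substrate is then applied for 2 h at RT and fluorescence recorded.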

[11] = target: 5-hydroxytryptamine receptor 2A (Homo sapiens) (UniProt P28223); assay: 5-hydroxytryptamine receptor 2A (HTR2A) small molecule antagonists, cell-based qHTS assay (AID 1963586); details: HTR2A-CHO cells, DOI-induced calcium flux, fluorescence; series mostly up to 61.5 µM; further: nearly all actives have a fitted effect of over 45% in size; further: potency means the concentration at half of the fitted maximal effect
Sequence of 5-hydroxytryptamine receptor 2A (Homo sapiens) (P28223 whole entry, looked up): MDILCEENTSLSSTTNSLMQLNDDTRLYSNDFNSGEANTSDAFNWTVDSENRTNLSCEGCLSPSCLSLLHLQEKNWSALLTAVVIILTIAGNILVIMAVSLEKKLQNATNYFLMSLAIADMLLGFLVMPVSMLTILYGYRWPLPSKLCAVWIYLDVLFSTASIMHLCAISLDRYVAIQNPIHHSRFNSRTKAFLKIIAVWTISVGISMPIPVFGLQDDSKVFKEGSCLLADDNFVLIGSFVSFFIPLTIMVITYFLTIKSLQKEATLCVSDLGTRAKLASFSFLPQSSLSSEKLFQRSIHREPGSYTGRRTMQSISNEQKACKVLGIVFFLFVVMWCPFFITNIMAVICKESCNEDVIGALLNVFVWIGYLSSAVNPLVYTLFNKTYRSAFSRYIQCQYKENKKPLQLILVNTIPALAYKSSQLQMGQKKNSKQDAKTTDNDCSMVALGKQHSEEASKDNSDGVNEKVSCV
Summary of the method: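 Antagonist-mode intracellular calcium assay: DOI (4 nM) added after 5 min compound pre-incubation at room temperature to dye-loaded HTR2A-CHO cells. Fluorescence followed for 3 min, sampled every second.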

[12] = target: 5-hydroxytryptamine receptor 2A (Homo sapiens) (UniProt P28223); assay: 5-hydroxytryptamine receptor 2A (HTR2A) small molecule agonists, cell-based qHTS assay (AID 1963587); details: HTR2A-CHO cells, calcium flux fluorescence, agonist mode; series mostly up to 76.8 µM; further: nearly all actives have a fitted effect of over 30% in size
Summary of the method: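 HTR2A-CHO cells, plated 18 h at 37 C/5% CO2, dye-loaded 1 h at 37 C; compounds in DMSO added by pin tool (agonist mode). Intracellular calcium flux read as kinetic fluorescence on FDSS over 2 min at 1 s intervals.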

[13] = target: Muscarinic acetylcholine receptor M1 (Homo sapiens) (UniProt P11229); assay: Cholinergic receptor muscarinic 1 (CHRM1) small molecule antagonists, cell-based qHTS assay (AID 1963588); details: CHRM1-CHO antagonist mode, calcium flux fluorescence; series mostly up to 61.5 µM; further: nearly all actives have a fitted effect of over 40% in size; further: potency means the concentration at half of the fitted maximal effect
Sequence of Muscarinic acetylcholine receptor M1 (Homo sapiens) (P11229 whole entry, looked up): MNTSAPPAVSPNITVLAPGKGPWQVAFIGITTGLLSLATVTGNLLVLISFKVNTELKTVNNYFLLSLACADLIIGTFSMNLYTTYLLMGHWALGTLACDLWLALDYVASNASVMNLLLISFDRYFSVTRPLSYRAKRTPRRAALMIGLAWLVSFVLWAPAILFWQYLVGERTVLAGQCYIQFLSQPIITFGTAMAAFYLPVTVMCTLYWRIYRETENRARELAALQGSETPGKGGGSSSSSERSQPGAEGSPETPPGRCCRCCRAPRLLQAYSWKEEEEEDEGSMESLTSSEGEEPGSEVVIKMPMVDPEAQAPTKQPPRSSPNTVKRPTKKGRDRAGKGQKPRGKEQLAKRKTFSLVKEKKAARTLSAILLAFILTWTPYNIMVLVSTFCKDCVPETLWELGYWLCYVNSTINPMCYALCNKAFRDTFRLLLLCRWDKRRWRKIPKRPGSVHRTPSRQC
Summary of the method: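 CHRM1-CHO calcium-flux assay, antagonist mode. Cells were seeded 18 h, dye-loaded 1 h at 37 C and given compound for 5 min at RT, then acetylcholine was added at 50nM. FDSS fluorescence was read 3 min; 15 concentrations, three runs.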

[14] = target: Muscarinic acetylcholine receptor M1 (Homo sapiens) (UniProt P11229); assay: Cholinergic receptor muscarinic 1 (CHRM1) small molecule agonists, cell-based qHTS assay (AID 1963589); details: CHRM1-CHO cells, agonist mode, calcium flux fluorescence; series mostly up to 76.8 µM; further: nearly all actives have a fitted effect of over 35% in size
Summary of the method: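 Each compound was tested at 15 concentrations across three independent runs on dye-loaded CHO cells stably expressing human CHRM1, reading intracellular calcium fluorescence kinetically at 1 sec intervals.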

[15] = cAMP Responsive Elements (CRE) small molecule agonists, cell-based qHTS assay (AID 1963590); details: CRE-bla HEK293T, beta-lactamase FRET ratio, 3 h; series mostly up to 92.4 µM
Summary of the method: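 Cell line: CRE-bla HEK 293T; medium DMEM/10% dialyzed FBS/0.1 mM NEAA/1 mM pyruvate/25 mM HEPES; 3 h compound exposure; beta-lactamase FRET readout after 2 h substrate loading at RT.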

[16] = cAMP Responsive Elements (CRE) small molecule antagonists, cell-based qHTS assay (AID 1963591; active means well fitted inhibition curve with a large enough effect in the signal ratio in the repeat runs, not every such curve was filed as active; the % refers to the signal ratio; further: potency means the concentration at half of the fitted maximal effect); details: CRE-bla HEK293T, beta-lactamase FRET ratio; series mostly up to 92.4 µM
Summary of the method: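 Inhibition of NKH477-driven (0.25 uM final) CRE-beta-lactamase signal in HEK293T cells, 3 h compound exposure at 37 °C, detected by FRET substrate fluorescence.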

[17] = target: Beta-2 adrenergic receptor (Homo sapiens) (UniProt P07550); assay: Adrenergic beta2 receptor (ADRB2) small molecule antagonists, cell-based qHTS assay (AID 1963592); details: CHO-ADRB2 cells, isoproterenol-stimulated cAMP HTRF ratio, 0.5 h; series mostly up to 92.4 µM; further: nearly all actives have a fitted effect of over 50% in size
Sequence of Beta-2 adrenergic receptor (Homo sapiens) (P07550 whole entry, looked up): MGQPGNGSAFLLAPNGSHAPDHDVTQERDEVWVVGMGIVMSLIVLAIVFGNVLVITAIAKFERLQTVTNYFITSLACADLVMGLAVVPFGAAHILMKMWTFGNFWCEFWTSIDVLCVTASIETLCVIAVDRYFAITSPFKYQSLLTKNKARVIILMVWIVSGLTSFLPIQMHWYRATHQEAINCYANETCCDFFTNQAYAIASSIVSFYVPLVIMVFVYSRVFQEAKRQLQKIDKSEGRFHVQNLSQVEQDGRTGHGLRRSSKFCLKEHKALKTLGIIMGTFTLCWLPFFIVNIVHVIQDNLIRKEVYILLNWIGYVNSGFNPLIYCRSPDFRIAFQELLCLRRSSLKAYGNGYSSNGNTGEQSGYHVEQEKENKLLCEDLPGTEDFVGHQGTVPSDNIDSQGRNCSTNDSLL
Summary of the method: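 Cells (CHO, stable ADRB2 overexpression) incubated 18-20hr at 37C; compounds added from DMSO; agonist mix (1nM isoproterenol, 100uM IBMX, 25uM Ro-20-1724) added; 0.5hr RT; d2-cAMP and anti-cAMP-cryptate added; 1hr RT; 665/615 nm read.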

[18] = target: D(2) dopamine receptor (Homo sapiens) (UniProt P14416); assay: Dopamine D2 receptor (DRD2) small molecule agonists, cell-based qHTS assay (AID 1963594); details: HEK293-DRD2 cAMP HTRF, agonist mode, 30 min; series mostly up to 92.4 µM; further: nearly all actives have a fitted effect of over 35% in size
Sequence of D(2) dopamine receptor (Homo sapiens) (P14416 whole entry, looked up): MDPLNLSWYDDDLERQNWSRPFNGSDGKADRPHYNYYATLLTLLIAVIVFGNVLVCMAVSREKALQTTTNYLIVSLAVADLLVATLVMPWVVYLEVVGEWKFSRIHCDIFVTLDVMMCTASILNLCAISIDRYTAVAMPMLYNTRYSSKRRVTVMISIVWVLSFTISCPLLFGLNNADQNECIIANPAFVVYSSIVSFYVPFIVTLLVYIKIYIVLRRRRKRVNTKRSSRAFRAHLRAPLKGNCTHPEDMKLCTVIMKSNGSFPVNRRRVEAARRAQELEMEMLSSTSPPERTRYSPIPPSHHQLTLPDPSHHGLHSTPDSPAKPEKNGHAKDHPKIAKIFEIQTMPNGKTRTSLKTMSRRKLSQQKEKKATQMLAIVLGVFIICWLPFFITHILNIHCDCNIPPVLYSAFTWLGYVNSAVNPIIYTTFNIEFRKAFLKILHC
Summary of the method: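 HEK293 cells stably expressing DRD2 were cultured 24 h at 37 C, then given Ro20-1724 (0.1 mM final) and compounds for 10 min at room temperature. NKH477 (200nM) was then added for 30 min. cAMP was read by HTRF.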

[19] = target: D(2) dopamine receptor (Homo sapiens) (UniProt P14416); assay: Dopamine D2 receptor (DRD2) small molecule antagonists, cell-based qHTS assay (AID 1963595; active means well fitted inhibition curve with a large enough effect in the signal ratio in the repeat runs, with a control signal flat; the % refers to the signal ratio); details: HEK293-DRD2 cAMP HTRF antagonist mode; series mostly up to 92.4 µM
Summary of the method: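 Human DRD2 antagonist qHTS measuring cAMP by HTRF. The cells are exposed to compound for 10 min, then to NKH477 (200 nM) and quinpirole (12 nM) for 30 min at RT, with Ro20-1724 (0.1 mM) present throughout.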

[20] = target: Beta-2 adrenergic receptor (Homo sapiens) (UniProt P07550); assay: Adrenergic beta2 receptor (ADRB2) small molecule agonists, cell-based qHTS assay (AID 1963593); details: CHO-ADRB2 cells, cAMP HTRF, 30 min; series mostly up to 42.5 µM;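 further: CHO cells stably overexpressing human ADRB2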
Summary of the method: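 CHO cells stably over-expressing ADRB2 were plated overnight at 37C, then dosed with compounds plus a stimulation mix containing 100uM IBMX and 25uM Ro-20-1724 for 0.5hr at room temperature. cAMP was measured by HTRF competition, 1hr.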
On the % scale 0 is the no-effect control and ±100 the full control effect.

CSSc1ccoc1C
inactive: Potency [1] | Potency [2] | Potency [3] | outcome [4] | outcome [5] | Potency [6] | Potency [7] | Potency [8] | Potency [9] | Potency [10] | Potency [11] | Potency [12] | Potency [13] | Potency [14] | Potency [15] | Potency [16] | Potency [17] | Potency [18] | Potency [19]

CN(C)CCN(Cc1ccc(Cl)cc1)c1ccccn1
active: Potency [11] 8.18 µM | Potency [13] 7.29 µM
inactive: Potency [1] | Potency [2] | Potency [3] | outcome [4] | outcome [5] | Potency [6] | Potency [7] | Potency [8] | Potency [9] | Potency [10] | Potency [12] | Potency [14] | Potency [15] | Potency [16] | Potency [17] | Potency [18] | Potency [19]

CC(C)=CCC[C@H](C)CCO
inactive: Potency [1] | Potency [2] | Potency [3] | outcome [4] | outcome [5] | Potency [6] | Potency [7] | Potency [8] | Potency [9] | Potency [10] | Potency [11] | Potency [12] | Potency [13] | Potency [14] | Potency [15] | Potency [16] | Potency [17] | Potency [18] | Potency [19]

CC1(C)CC(OC(=O)CCCCCCCCC(=O)OC2CC(C)(C)NC(C)(C)C2)CC(C)(C)N1
inactive: activity change, negative = cytotoxicity [1] -0.0002% [at 19 µM] | activity, positive = activation [2] -1.35% [at 19 µM] | activity change [3] 1.96% [at 11.8 µM, hits give high values] | activation [4] 3.13% [at 15.8 µM] | activation [5] 0.376% [at 11.8 µM] | activation [6] 1.98% [at 13.5 µM] | activation [7] 0.45% [at 13.6 µM] | activity change, negative = cytotoxicity [8] 20.2% [at 13.5 µM] | activity change, negative = cytotoxicity [9] -0.213% [at 13.5 µM] | activation [10] -3.4% [at 13.5 µM] | activity, negative = inhibition [11] -5.05% [at 12.7 µM] | activation [12] 2.3% [at 15.9 µM] | activity, negative = inhibition [13] 30.1% [at 12.6 µM] | activation [14] -1.98% [at 15.8 µM] | activation [15] 1.42% [at 19 µM] | activity change, negative = inhibition [16] -9.13% [at 18.9 µM] | activity change, negative = inhibition [17] 8.71% [at 19 µM] | activation [18] -4.7% [at 19 µM] | activity change, negative = inhibition [19] 0.47% [at 18.9 µM]

Nc1ncnc(Nc2ccccc2)n1
inactive: Potency [1] | Potency [2] | Potency [3] | outcome [4] | outcome [5] | Potency [6] | Potency [7] | Potency [8] | Potency [9] | Potency [10] | Potency [11] | Potency [12] | Potency [13] | Potency [14] | Potency [15] | Potency [16] | Potency [17] | Potency [20] | Potency [18] | Potency [19]

CCOc1ccc([N+](=O)[O-])cc1
inactive: Potency [2] | Potency [3] | outcome [4] | outcome [5] | Potency [6] | Potency [7] | Potency [11] | Potency [13] | Potency [15] | Potency [17] | Potency [18]
active: Potency [1] 62 µM | Potency [16] 55.3 µM
